Assay outcomes: PubChem BioAssay, several laboratories
BoNT-A LC inh2: BoNT/A light chain protease inhibitors, primary screen, biochemical, flow cytometry, MLPCN library | AID 588499, 2011 | inhibition, % at 10 µM | multiplex microsphere protease substrate cleavage | 360,000 tested, 0.17% active; also: plate controls were buffer without enzyme for full effect and enzyme alone for no effect
BoNT F protease: BoNT/F light chain protease inhibitors, primary screen, biochemical, flow cytometry, MLPCN library | Botulinum neurotoxin type F light chain protease (Clostridium botulinum) | Multiplex microsphere protease cleavage assay | inhibition, % at 10 µM | 360,000 tested, 0.22% active | AID 588497, 2011; in the data active = inhibition above about 35%, passing the limit was not always enough; inconclusive = no clear call, values can overlap the other calls; also: plate controls were buffer without enzyme for full effect and enzyme alone for no effect
VHR inh abs: VHR1 phosphatase inhibitors, primary screen, biochemical, absorbance, uHTS. 290,000 tested, 0.52% active. recombinant VHR phosphatase, pNPP absorbance. Dual specificity protein phosphatase 3 (Homo sapiens), P51452. inhibition, % at 13.3 µM; in the data active = inhibition above about 50%
Target sequence (P51452 whole entry, looked up): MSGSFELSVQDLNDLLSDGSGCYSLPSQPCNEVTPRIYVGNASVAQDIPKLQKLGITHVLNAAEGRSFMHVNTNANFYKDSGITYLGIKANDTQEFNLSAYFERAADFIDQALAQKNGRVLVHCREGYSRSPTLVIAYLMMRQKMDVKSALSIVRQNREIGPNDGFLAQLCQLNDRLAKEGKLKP
Anthrax LF inh2: Bacillus anthracis LF protease inhibitors, primary screen, biochemical, multiplex microsphere, MLPCN library; 360,000 tested, 0.12% active; inhibition, % at 10 µM; multiplex microsphere protease cleavage assay; AID 588501, 2011; also: plate controls were buffer without enzyme for full effect and enzyme alone for no effect
Autofluor counter: compound fluorescence in toxin protease inhibitor counterscreen; compound autofluorescence counterscreen, microsphere flow cytometry; hits give high values; fluorescence intensity (test concentration not listed); 360,000 tested, 3.1% active; AID 624483; in the data active = fluorescence intensity above about 16000; inconclusive = no clear call, values can overlap the other calls
MazF activator: activators of E. coli MazEF toxin-antitoxin RNase, primary screen, biochemical, fluorescence, uHTS; Endoribonuclease toxin MazF (Escherichia coli (strain K12)), P0AE70; FAM/BHQ RNA-DNA oligo cleavage fluorescence, 5 h; activation, % at 20 µM; 350,000 tested, 0.32% active; AID 504720, 2011; in the data active = activation above about 50%
Target sequence (P0AE70 whole entry, looked up): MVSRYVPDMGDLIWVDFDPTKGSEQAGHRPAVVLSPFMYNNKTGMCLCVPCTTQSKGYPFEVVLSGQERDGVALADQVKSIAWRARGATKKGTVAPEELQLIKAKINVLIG
The depositor's hits bear a star; ? = inconclusive; . = not tested or not shown; + = active, no number. This is a sample that favours compounds with a hit; in the whole collection about 4% have one here. Rule as the data show it, unless noted: active = inhibition above about 30%; inconclusive = no clear call, values can overlap the other calls; inactive = below that.

SMILES | BoNT-A LC inh2 | BoNT F protease | VHR inh abs | Anthrax LF inh2 | Autofluor counter | MazF activator
COC(=O)c1ccc(NC(=O)COC(=O)C2CCC2)cc1 | -4 | -11 | . | -7 | ? | 5
Cc1cc(C)c(C)c(S(=O)(=O)N2CCN(Cc3nc4ccccc4[nH]3)CC2)c1C | ? | 2 | 17 | -1 | 22533* | 3
CC(=O)NC(C)c1cc(F)c2cccnc2c1O (stereo not given) | 0 | 1 | . | -1 | 3527 | 2
COc1cc(-c2nc3ccccn3c2/N=C/c2cccc(F)c2)ccc1O | -1 | -5 | 10 | -1 | 2610 | 11
O=C(Nc1cccc(-c2nc3ncccc3o2)c1)c1sc2cc(Cl)ccc2c1Cl | ? | 2 | 4 | 0 | 22567* | -64
O=[N+]([O-])c1ccccc1S(=O)(=O)Nc1ccc(-c2ccc(N3CCCC3)nn2)cc1 | -1 | 10 | . | 1 | ? | 7
Cc1cccc(NC(=O)CN2CCN(C(=O)c3ccc(OCc4cn5ccccc5n4)cc3)CC2)c1C | -1 | -7 | . | 1 | ? | 3
Cc1nn(-c2cc(N3CCCCCC3)ccc2[N+](=O)[O-])c(=O)c2ccccc12 | ? | -2 | 21 | 1 | 23118* | 2
O=C(NCCN1CCOCC1)c1cc(-c2cccc(O)c2)on1 | 0 | 0 | 1 | 2 | 5980 | 9
Cc1ccccc1NC(=O)/C(=C/c1cccs1)NC(=O)c1ccco1 | 0 | 3 | -12 | 0 | 2456 | 9
O=C(CCC1CCCN(C(=O)c2cc(C3CC3)[nH]n2)C1)N1CCN(c2ccccn2)CC1 (stereo not given) | 0 | -1 | 52* | -8 | 4040 | 7
O=[N+]([O-])c1ccc(Cl)c(-c2ccc(/C=N/c3c(-c4ccco4)nc4ccccn34)o2)c1 | 2 | -10 | 27 | -3 | 3858 | 95*
Cc1cc(C)c(C(=O)/C=C/C=C/c2ccccc2)c(=O)[nH]1 | 24 | 4 | -7 | 10 | 2908 | -2
O=C(Nc1cc(C(F)(F)F)ccc1N1CCOCC1)c1cncc(Br)c1 | -10 | -11 | 21 | -1 | 22690* | 3
Cc1ccc(NC(=O)CC2SC(=O)N(c3ccccc3)C2=O)cc1 (stereo not given) | 0 | -16 | 4 | -7 | 4564 | 1
CC1(C(=O)Nc2cnc3ccccc3c2)CCN1C(=O)CCc1ccccc1 (stereo not given) | 0 | -6 | . | -5 | 4013 | .
CCOc1cccc(NC(=O)C(Cc2cccs2)c2nn[nH]n2)c1 (stereo not given) | 6 | 8 | 23 | 2 | 20016* | -1
COc1ccccc1CNC(=O)c1ccc(S(=O)(=O)N2CCCC2)cc1 | -1 | -2 | 5 | -1 | 24898* | -1
CC1(C)CC(C#N)(N2CCOCC2)CCO1 (stereo not given) | ? | 2 | 4 | 1 | 19964* | 2
Cc1ccc2c(c1)N(CC(=O)N(Cc1ccc3c(c1)OCO3)CC1CCCO1)C(=O)C(C)O2 (stereo not given) | 0 | -3 | 27 | 1 | 23947* | -1
CS(=O)(=O)c1cnc(-c2ccccc2)nc1Sc1ccc(F)cc1 | 1 | -23 | 34 | -14 | 3610 | -35
Oc1ccccc1NCC(O)Cn1ccc2ccccc21 (stereo not given) | ? | -3 | 36 | 0 | 22217* | 1
S=C(Nc1ccccc1)Nc1ccc(OCc2ccccc2)cc1 | ? | 4 | 20 | -6 | 19054* | -2
Cc1ccc(C(=O)Nc2ccccc2C(=O)NC(Cc2ccccc2)C(=O)O)cc1 (stereo not given) | 0 | -4 | -8 | 0 | 2293 | 3
CCOc1cc(NC(=O)c2ccco2)c(OCC)cc1NC(=O)CCC(=O)NCc1cccnc1 | 2 | 0 | 2 | -3 | 19666* | 4
SMILES | BoNT-A LC inh2 | BoNT F protease | VHR inh abs | Anthrax LF inh2 | Autofluor counter | MazF activator
O=C(NC(=S)N1CCN(c2ccc(F)cc2)CC1)C12CC3CC(CC(C3)C1)C2 | -2 | -10 | 0 | 0 | 3915 | 5
O=C(CSc1ccccn1)Nc1ccc2ccccc2c1 | . | . | 20 | . | . | .
CCOC(=O)C1=C(C)NC(C)=C(C(=O)OCC)C1c1ccc(O)cc1 | 0 | -8 | -1 | -2 | 2441 | 0
Cc1ccc(S(=O)(=O)NC(=NC2CCCCC2)c2ccc(F)cc2)cc1 | 0 | 0 | 36 | -2 | 4411 | 3
Cc1ccc(C(=O)Nc2ccc(S(=O)(=O)N3CCCC3)cc2)o1 | 1 | -3 | 2 | 0 | 5745 | 0
Cc1ccc(N2CC(C(=O)N3CCC(C(=O)NC(C)(C)C)CC3)CC2=O)cc1 (stereo not given) | 0 | 16 | 26 | -8 | 2781 | 3
Cc1c(Cc2ccccc2)c(=O)oc2c(C)c(OC(C)C(=O)N[C@@H](Cc3ccccc3)C(=O)O)ccc12 (stereo not given in full) | 0 | -2 | 0 | 2 | 5877 | -4
O=C(NC(Cc1ccccc1)C(=O)O)c1ccc(S(=O)(=O)N2CCCCC2)cc1 (stereo not given) | 1 | 4 | 30 | -9 | 22876* | 7
CC1CC(=O)N(c2ccc(NCc3ccc(Cl)cc3)c([N+](=O)[O-])c2)C1=O (stereo not given) | -1 | -2 | 4 | -3 | 2221 | 214*
Cc1oc(-c2ccccc2F)nc1CN1CCC(C(=O)NC2CCCc3ccccc32)CC1 (stereo not given) | -3 | -8 | 21 | 4 | 10248 | -1
Cc1occc1C(=O)N1CCC2(CC1)OCCO2 | ? | -1 | 24 | -1 | 23817* | -4
COc1ccccc1CNC(=O)c1ccccc1N | -1 | 7 | 21 | 0 | 11136 | -1
CC(C)n1c(O)c(N=NC(=O)CNC(=O)CCc2ccccc2)c2ccccc21 | 0 | 3 | 9 | -3 | 3915 | 3
COc1ccc(C(=O)NCc2ccccc2OC)c(OC)c1 | ? | -3 | 4 | -2 | 20943* | 3
CC1CCN(c2ccc(NC(=S)NC(=O)c3ccco3)cc2)CC1 | 0 | 2 | 39 | -2 | 3138 | 2
O=C(NNc1ccccn1)C(=O)NNS(=O)(=O)c1ccc(Cl)cc1 | -1 | 0 | 35 | 0 | 23954* | 15
Cc1ccc(-c2nnn(CC(=O)N(c3ccccc3F)C(C(=O)NCC3CCCO3)c3c[nH]c4ccccc34)n2)cc1 (stereo not given) | 1 | 0 | 29 | -6 | 16194* | -9
COC(=O)c1cc(NC(=O)Nc2cc(OC)ccc2OC)cc(C(=O)OC)c1 | 0 | -2 | 23 | -2 | 23932* | 5
O=C(Nc1nc2c(s1)CCCC2=O)c1cnccn1 | -4 | -4 | 16 | -1 | 23908* | -7
COc1cc(C(=O)NCCC(=O)N2CCN(C)CC2)cc(OC)c1OC | 0 | 7 | 7 | -2 | 5080 | 5
N#CC1=C(SCC(=O)NC2CC2)NC(=O)C(C#N)C12CCCCC2 (stereo not given) | 2 | 3 | 19 | 1 | 20178* | -10
